Source: PubChem BioAssay (EPA / NIEHS)
Active and inactive are the calls of the source. How the source made its calls: active means hit-call score of the fitted dose curve at least 0.9, where 1 is the maximum; inactive means score below 0.9.

Key:
Conditions in all cases: mRNA level, 48 h; actives raise or lower the signal
[1] = read-out: Bcl-2 (BAD) gene, BAD (gene 572); test: LTEA_HepaRG_BAD: Life Technologies and Expression Analysis (LTEA) Assay for Bcl-2 (BAD) gene using HepaRG (AID 2283469)
Method in brief: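 HepaRG, 48 h exposure, 8-pt half-log curve from 100 uM in 0.5% DMSO, duplicates. Readout: TaqMan qRT-PCR for BAD mRNA, housekeeping-normalised (ACTB/GAPDH/POLR2A); gain or loss fitted against DMSO baseline.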

[2] = read-out: Bcl-2 (BAX) gene, BAX (gene 581); test: LTEA_HepaRG_BAX: Life Technologies and Expression Analysis (LTEA) Assay for Bcl-2 (BAX) gene using HepaRG (AID 2283470)
Method in brief: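 qRT-PCR read-out of BAX mRNA, normalized to three housekeeping genes, after 48 h chemical exposure of human HepaRG cells in serum-free induction medium; eight-point half-log series, top 100 uM, 0.5% DMSO vehicle; bidirectional fit versus DMSO.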

[3] = read-out: adenosine kinase (ADK) gene, ADK (gene 132); test: LTEA_HepaRG_ADK: Life Technologies and Expression Analysis (LTEA) Assay for adenosine kinase (ADK) gene using HepaRG (AID 2283471)
Method in brief: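 Differentiated HepaRG cells dosed 48 h in serum-free induction medium, 0.5% DMSO vehicle, eight half-log concentrations from 100 uM, in duplicate. ADK mRNA by TaqMan qRT-PCR normalised to ACTB, GAPDH, POLR2A; bidirectional fit versus DMSO.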

[4] = read-out: BCL2L11 (gene 10018); test: LTEA_HepaRG_BCL2L11: Life Technologies and Expression Analysis (LTEA) Assay for Bcl-2 (BCL2L11) gene using HepaRG (AID 2283473)
Method in brief: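 Read-out is BCL2L11 transcript level by qRT-PCR, normalized to three housekeeping genes and fitted bidirectionally against 0.5% DMSO vehicle. HepaRG cells received chemicals for 48 h in serum-free induction medium, 100 uM down in half-log dilutions.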

[5] = read-out: Apolipoprotein A-V (APOA5) gene, APOA5 (gene 116519); test: LTEA_HepaRG_APOA5: Life Technologies and Expression Analysis (LTEA) Assay for Apolipoprotein A-V (APOA5) gene using HepaRG (AID 2283474)
Method in brief: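 Readout is APOA5 transcript level by qRT-PCR on Fluidigm dynamic arrays, normalized to three housekeeping genes. HepaRG cultures received chemicals for 48 h at up to 100 uM (half-log steps, 0.5% DMSO), with gain or loss scored relative to DMSO.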

[6] = read-out: Apoptosis regulator Bcl-2 (Homo sapiens) (UniProt P10415); test: LTEA_HepaRG_BCL2: Life Technologies and Expression Analysis (LTEA) Assay for Bcl-2 gene using HepaRG (AID 2283475)
Method in brief: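 qRT-PCR read-out (Fluidigm TaqMan) of BCL2 transcript, normalised to three housekeeping genes, after 48 h chemical exposure of HepaRG cells; 8-point half-log series, top 100 uM, 0.5% DMSO vehicle. Gain or loss of signal fitted relative to DMSO baseline.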

[7] = read-out: Bcl-2 (BID) gene, BID (gene 637); test: LTEA_HepaRG_BID: Life Technologies and Expression Analysis (LTEA) Assay for Bcl-2 (BID) gene using HepaRG (AID 2283476)
Method in brief: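 HepaRG, 48 h exposure, 8-pt half-log series, top 100 uM, 0.5% DMSO vehicle, duplicates. Readout: BID mRNA by TaqMan qRT-PCR; housekeeping-normalized; bidirectional curve fit vs DMSO baseline.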

[8] = read-out: Caspase-3 (Homo sapiens) (UniProt P42574); test: LTEA_HepaRG_CASP3: Life Technologies and Expression Analysis (LTEA) Assay for cysteine-aspartic acid protease (CASP3) using HepaRG (AID 2283477)
Method in brief: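 Read-out is CASP3 mRNA level by TaqMan qRT-PCR in human HepaRG cells after 48 h chemical exposure. Eight half-log concentrations topping at 100 uM were tested in 0.5% DMSO; gain or loss was fitted relative to DMSO.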

[9] = read-out: Cytochrome P450 (CYP24A1), CYP24A1 (gene 1591); test: LTEA_HepaRG_CYP24A1: Life Technologies and Expression Analysis (LTEA) Assay for Cytochrome P450 (CYP24A1) using HepaRG (AID 2283478)
Method in brief: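 HepaRG, 48 h chemical exposure, 8-pt half-log CRC from 100 uM, 0.5% DMSO vehicle, duplicates. Endpoint: CYP24A1 mRNA by Fluidigm TaqMan qRT-PCR, normalized ACTB/GAPDH/POLR2A; gain/loss fit vs DMSO.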

[10] = read-out: Cytochrome P450 (CYP1A2), CYP1A2 (gene 1544); test: LTEA_HepaRG_CYP1A2: Life Technologies and Expression Analysis (LTEA) Assay for Cytochrome P450 (CYP1A2) using HepaRG (AID 2283479)
Method in brief: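 CYP1A2 transcript induction or loss, quantified by Fluidigm qRT-PCR against three housekeeping genes, was fitted bidirectionally against 0.5% DMSO controls. Human HepaRG cells received eight half-log concentrations from 100 uM over 48 h.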

[11] = read-out: cysteine-aspartic acid protease (CASP8), CASP8 (gene 841); test: LTEA_HepaRG_CASP8: Life Technologies and Expression Analysis (LTEA) Assay for cysteine-aspartic acid protease (CASP8) using HepaRG (AID 2283480)
Method in brief: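 qRT-PCR readout of CASP8 mRNA, normalized to three housekeeping genes, after 48 h chemical exposure of HepaRG cells; 8-point half-log series, top 100 uM, 0.5% DMSO vehicle. Bidirectional curve fitting against DMSO baseline.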

[12] = read-out: Cytochrome P450 (CYP2B6), CYP2B6 (gene 1555); test: LTEA_HepaRG_CYP2B6: Life Technologies and Expression Analysis (LTEA) Assay for Cytochrome P450 (CYP2B6) using HepaRG (AID 2283481)
Method in brief: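 HepaRG cells plated 48 h, switched to serum-free induction medium, then dosed 48 h (8 points, half-log from 100 uM, 0.5% DMSO). RNA isolated; CYP2B6 expression measured by qRT-PCR; gain or loss fitted relative to DMSO.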

[13] = read-out: Cytochrome P450 2C19 (Homo sapiens) (UniProt P33261); test: LTEA_HepaRG_CYP2C19: Life Technologies and Expression Analysis (LTEA) Assay for CYP2C19 using HepaRG (AID 2283482)
Method in brief: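 Transcript levels of CYP2C19 were quantified by qRT-PCR after HepaRG cells were treated for 48 hours with test chemicals up to 100 uM (eight half-log concentrations, 0.5% DMSO vehicle). Gain or loss of signal was fitted relative to DMSO.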

[14] = read-out: CYP2C8 (gene 1558); test: LTEA_HepaRG_CYP2C8: Life Technologies and Expression Analysis (LTEA) Assay for CYP2C8 using HepaRG (AID 2283483)
Method in brief: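 HepaRG (human liver line), 48 h chemical exposure, 8-pt half-log series from 100 uM, 0.5% DMSO vehicle. Readout: CYP2C8 transcript by qRT-PCR, housekeeping-normalized. Bidirectional fit vs DMSO baseline.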

[15] = read-out: CYP2C9 (gene 1559); test: LTEA_HepaRG_CYP2C9: Life Technologies and Expression Analysis (LTEA) Assay for CYP2C9 using HepaRG (AID 2283484)
Method in brief: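 HepaRG, 48 h dosing, 8-pt half-log series, top 100 uM, 0.5% DMSO vehicle. Read-out: CYP2C9 transcript by TaqMan qRT-PCR, housekeeping-normalized (ACTB/GAPDH/POLR2A). Gain or loss fitted vs DMSO baseline.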

[16] = read-out: CYP2E1 (gene 1571); test: LTEA_HepaRG_CYP2E1: Life Technologies and Expression Analysis (LTEA) Assay for CYP2E1 using HepaRG (AID 2283485)
Method in brief: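 CYP2E1 transcript was measured by TaqMan qRT-PCR in human HepaRG cultures after 48 h chemical exposure (top 100 uM, half-log steps, 0.5% DMSO vehicle). Housekeeping-gene normalization; gain or loss fitted relative to DMSO baseline.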

[17] = read-out: CYP4A11 (gene 1579); test: LTEA_HepaRG_CYP4A11: Life Technologies and Expression Analysis (LTEA) Assay for CYP4A11 using HepaRG (AID 2283486)
Method in brief: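 HepaRG, 48 h chem exposure, 8 conc (100 uM top, half-log), 0.5% DMSO vehicle; qRT-PCR readout, housekeeping-gene normalized; bidirectional curve fit vs DMSO baseline.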

[18] = read-out: Cytochrome P450 3A4 (Homo sapiens) (UniProt P08684); test: LTEA_HepaRG_CYP3A4: Life Technologies and Expression Analysis (LTEA) Assay for CYP3A4 using HepaRG (AID 2283487)
Method in brief: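 Differentiated HepaRG cells in serum-free induction medium exposed in duplicate for 48 h to 8 half-log concentrations up to 100 uM in 0.5% DMSO. CYP3A4 mRNA measured by qRT-PCR normalized to ACTB, GAPDH and POLR2A; bidirectional fit versus DMSO.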

[19] = read-out: DNA damage-inducible transcript 3 (DDIT3), DDIT3 (gene 1649); test: LTEA_HepaRG_DDIT3: Life Technologies and Expression Analysis (LTEA) Assay for DNA damage-inducible transcript 3 (DDIT3) using HepaRG (AID 2283488)
Method in brief: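 qRT-PCR readout (Fluidigm TaqMan), housekeeping-normalized to ACTB, GAPDH, POLR2A. HepaRG cells, 48 h exposure, 8-point half-log series from 100 uM in 0.5% DMSO, duplicates. Gain or loss of signal fitted against DMSO baseline.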

Measured: AC50

Chain of Caspase-3 (Homo sapiens) (P42574 whole entry, looked up): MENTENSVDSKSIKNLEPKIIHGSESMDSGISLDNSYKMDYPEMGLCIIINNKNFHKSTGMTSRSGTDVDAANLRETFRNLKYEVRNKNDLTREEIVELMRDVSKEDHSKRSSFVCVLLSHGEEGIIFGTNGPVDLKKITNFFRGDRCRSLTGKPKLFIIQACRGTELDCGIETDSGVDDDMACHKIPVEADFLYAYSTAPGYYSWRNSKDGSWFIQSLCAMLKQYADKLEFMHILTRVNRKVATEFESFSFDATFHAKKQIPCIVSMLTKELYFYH
Chain of Apoptosis regulator Bcl-2 (Homo sapiens) (P10415 whole entry, looked up): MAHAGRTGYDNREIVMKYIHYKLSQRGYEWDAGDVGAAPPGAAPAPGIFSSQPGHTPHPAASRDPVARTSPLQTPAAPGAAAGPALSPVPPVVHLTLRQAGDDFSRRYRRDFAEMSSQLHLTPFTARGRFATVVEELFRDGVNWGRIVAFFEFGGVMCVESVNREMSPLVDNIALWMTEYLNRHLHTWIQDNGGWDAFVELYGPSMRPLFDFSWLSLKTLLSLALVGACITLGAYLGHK
Chain of Cytochrome P450 3A4 (Homo sapiens) (P08684 whole entry, looked up): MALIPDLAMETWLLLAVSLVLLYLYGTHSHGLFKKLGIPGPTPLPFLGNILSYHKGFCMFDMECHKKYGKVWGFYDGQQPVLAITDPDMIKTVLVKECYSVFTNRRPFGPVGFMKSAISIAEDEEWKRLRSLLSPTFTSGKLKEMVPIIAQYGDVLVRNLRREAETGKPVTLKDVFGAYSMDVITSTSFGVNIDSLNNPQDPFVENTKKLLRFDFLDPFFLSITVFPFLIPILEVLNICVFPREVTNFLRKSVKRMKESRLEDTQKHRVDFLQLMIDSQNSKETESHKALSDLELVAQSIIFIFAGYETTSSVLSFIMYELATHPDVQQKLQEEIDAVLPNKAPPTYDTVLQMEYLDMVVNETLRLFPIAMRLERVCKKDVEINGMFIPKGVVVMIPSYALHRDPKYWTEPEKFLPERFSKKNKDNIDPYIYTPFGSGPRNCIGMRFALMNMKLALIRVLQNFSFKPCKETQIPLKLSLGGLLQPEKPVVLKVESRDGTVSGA
Chain of Cytochrome P450 2C19 (Homo sapiens) (P33261 whole entry, looked up): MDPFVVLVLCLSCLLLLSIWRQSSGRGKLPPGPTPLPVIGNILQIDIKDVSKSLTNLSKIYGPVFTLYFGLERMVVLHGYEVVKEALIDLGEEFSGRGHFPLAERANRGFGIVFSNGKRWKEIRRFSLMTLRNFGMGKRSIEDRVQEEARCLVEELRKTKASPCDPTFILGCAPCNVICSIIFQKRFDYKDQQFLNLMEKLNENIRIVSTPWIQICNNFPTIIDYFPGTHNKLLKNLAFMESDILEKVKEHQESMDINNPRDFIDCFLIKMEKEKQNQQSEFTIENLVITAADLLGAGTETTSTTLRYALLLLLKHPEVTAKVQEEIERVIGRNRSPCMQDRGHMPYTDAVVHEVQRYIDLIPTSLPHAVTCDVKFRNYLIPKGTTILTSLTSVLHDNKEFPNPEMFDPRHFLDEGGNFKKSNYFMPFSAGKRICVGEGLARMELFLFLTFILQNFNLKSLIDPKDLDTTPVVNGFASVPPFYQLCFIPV

CC1(C)C(C(=O)OC(C#N)c2cccc(Oc3ccccc3)c2)C1(C)C (configuration not stated)
active: [10] 39.6 µM | [12] 67.6 µM | [13] 50 µM | [16] 9.92 µM | [17] 50 µM | [18] 50 µM
inactive: all other assays above

COC(=O)N(C(=O)N1CO[C@@]2(C(=O)OC)Cc3cc(Cl)ccc3C2=N1)c1ccc(OC(F)(F)F)cc1
active: [4] 12.7 µM | [10] 10.4 µM | [12] 0.89 µM | [13] 9.46 µM | [15] 64.8 µM | [16] 24 µM | [17] 25.6 µM | [18] 9.42 µM
not listed: [11]
inactive: all other assays above

COP(=S)(OC)SCn1nnc2ccccc2c1=O
active: [10] 33.6 µM | [12] 6.27 µM | [13] 40.9 µM | [18] 25 µM
inactive: all other assays above

Cc1ccc(N=CN(C)C=Nc2ccc(C)cc2C)c(C)c1
active: [10] 51.6 µM | [12] 30.3 µM
inactive: all other assays above

CSC(=O)c1c(C(F)F)nc(C(F)(F)F)c(C(=O)SC)c1CC(C)C
active: [6] 49.8 µM | [12] 11.8 µM | [13] 12.2 µM | [14] 11.5 µM | [15] 87 µM | [16] 53.7 µM | [17] 87.3 µM | [18] 2.51 µM
inactive: all other assays above

CS(=O)(=O)c1cc(C(F)(F)F)ccc1C(=O)c1cnoc1C1CC1
active: [16] 9.92 µM | [18] 35 µM
inactive: all other assays above

CC(C)=CC1C(C(=O)OCc2coc(Cc3ccccc3)c2)C1(C)C (configuration not stated)
active: [12] 20.1 µM | [13] 15.5 µM | [16] 39.1 µM | [17] 50 µM
not listed: [18]
inactive: all other assays above

CCNP(=S)(OC)O/C(C)=C/C(=O)OC(C)C (configuration not stated)
active: [10] 18 µM | [12] 5.19 µM | [13] 8.66 µM | [14] 12.9 µM | [16] 34.8 µM | [17] 68.4 µM | [18] 8.97 µM
inactive: all other assays above

COCc1cnc(C2=NC(C)(C(C)C)C(=O)N2)c(C(=O)O)c1 (configuration not stated)
not listed: [11]
inactive: all other assays above

CCOc1nc(C(Cl)(Cl)Cl)ns1
inactive: [15] | [16] | [18]
active: [1] 1.3 µM | [2] 1.39 µM | [3] 1.06 µM | [4] 0.862 µM | [5] 1.44 µM | [6] 1.51 µM | [7] 1.33 µM | [8] 1.05 µM | [9] 1.93 µM | [10] 0.939 µM | [11] 1.08 µM | [12] 1.28 µM | [13] 14.9 µM | [14] 1.14 µM | [17] 1.12 µM | [19] 1.61 µM

CN/C(=N\[N+](=O)[O-])NCc1cnc(Cl)s1
active: [12] 30.8 µM | [16] 50 µM
not listed: [11]
inactive: all other assays above

COCC(C)N(C(=O)CCl)c1c(C)csc1C (configuration not stated)
active: [12] 2.05 µM | [16] 64.6 µM
not listed: [18]
inactive: all other assays above

C=CCOC(=O)C(C)(C)OC(=O)c1cc(-n2c(=O)cc(C(F)(F)F)n(C)c2=O)ccc1Cl
active: [12] 6.65 µM | [18] 16.6 µM
inactive: all other assays above
